DT40 TDP1 CPT: qHTS for Inhibitors of human tyrosyl-DNA phosphodiesterase 1 (TDP1): qHTS in cells in presence of CPT. hit rate 12% among 420,000. chicken DT40 Tdp1-/-;hTDP1 cells + 20 nM CPT, ATP luminescence, 48 h. Potency, µM (titrated, usually from 46.2 µM), for inactives: top-dose activity change, negative = growth inhibition, most hits filed as inhibitors; further: on the % scale 0 is the no-effect control and ±100 the full control effect; nearly all actives have a fitted effect of over 55% in size
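Cell growth measured by CellTiter-Glo luminescence after a minimum 48 h, 37 C compound exposure with 20 nM CPT in Tdp1-knockout DT40 cells stably expressing hTDP1, seeded 400/well; qHTS titration format.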
HepG2 viability: qHTS for Inhibitors of TGF-b: Cytotox Counterscreen. HepG2 CAGA-GFP viability, ATP luminescence, 18 h. Potency, µM (top dose mostly 46.1 µM), inactives show top-dose activity change, negative = cytotoxicity, most hits filed as cytotoxic. hit rate 0.76% among 410,000
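HepG2 CAGA-GFP cells (1000/well, DMEM with 1% FBS) received compound, then TGF-beta at 500 pg/mL final, and were incubated 18 hours at 37 degrees C. Viability was read by CellTiter-Glo luminescence. Media-only wells were set as complete cell-killing and DMSO as no toxicity.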
TDP1 cell noCPT: qHTS for Inhibitors of human tyrosyl-DNA phosphodiesterase 1 (TDP1): qHTS in cells in absence of CPT. DT40 Tdp1-/- hTDP1 cells, no CPT, ATP luminescence, 48 h. AID 686978, 2013. Potency, µM (top dose mostly 46.2 µM), inactives show at the highest dose activity change, negative = growth inhibition, hits mostly inhibitors. hit rate 15% among 420,000; further: on the % scale 0 is the no-effect control and ±100 the full control effect; nearly all actives have a fitted effect of over 55% in size
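Compound effects on proliferation are scored in DT40 Tdp1-/-;hTDP1 cells in the absence of CPT. ATP levels (CellTiter-Glo luminescence) are recorded after a ≥48 hr, 37 °C incubation.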
TGFb inhibitor: qHTS for Inhibitors of TGF-b. AID 588855, 2011. HepG2 CAGA-GFP TGF-b/SMAD3 reporter, GFP fluorescence, 18 h; TGF-beta stimulated, 500 pg/mL final. hit rate 1.2% among 410,000. Potency, µM (top dose mostly 46.1 µM), inactives show at the highest dose activity, negative = inhibition, usual class: inhibitors; further: on the % scale 0 is the no-effect control and ±100 the full control effect; nearly all actives have a fitted effect of over 65% in size
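Inhibition of TGF-beta-driven CAGA-GFP reporter expression in HEPG2 cells is measured by cellular GFP fluorescence after 18 h stimulation with 500 pg/mL recombinant TGF-beta in 1% FBS medium at 37 degrees C.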
S2 tox: Viability Counterscreen for Primary qHTS for Inhibitors of ATXN expression; S2 cells (HEK-293 line with an ATXN2-luciferase reporter) viability, CellTiter-Fluor protease fluorescence, 24 h; Potency, µM (highest dose often 56.7 µM), usual class: cytotoxic; hit rate 0.49% among 400,000; AID 651635, 2014; further: nearly all actives have a fitted effect of over 40% in size
ATXN2 expr inh: Primary qHTS for Inhibitors of ATXN expression; HEK-293 ATXN2-luciferase reporter, luminescence, 24 h; Potency, µM (series often up to 57 µM), for the others: top-dose activity change, negative = inhibition, actives largely listed as inhibitors; hit rate 0.72% among 360,000; further: on the % scale 0 is the no-effect control and ±100 the full control effect; nearly all actives have a fitted effect of over 55% in size
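qHTS (up to 57 uM final) was run with 24 h compound exposure of reporter cells at 37 °C. Each well was multiplexed: SteadyGlo luminescence measured ATXN2-luciferase expression after a fluorogenic Gly-Phe-AFC viability readout (25 uM final).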
Active calls of the source: *; i = inactive; u = inconclusive; x = not tested or not shown; ! = not confirmed by another sample; [ ] = remark or other dose. Shown are actives, neighbours in structure and some others; about 17% of the full set was active somewhere. The call rests on the fitted dose curve; in most records, active means well fitted curve in the direction sought with a large enough effect; inconclusive means small, poorly fitted or top-dose-only effect, or another doubt; inactive means no such curve, though single readings can be large; an effect the other way counts as inactive or inconclusive. Potency means the concentration at half of the fitted maximal effect.

SMILES | DT40 TDP1 CPT | HepG2 viability | TDP1 cell noCPT | TGFb inhibitor | S2 tox | ATXN2 expr inh
COC(=O)c1ccc2nc(-c3ccc(C)cc3)c(Cc3cccc(F)c3)n2c1 | 21µM* | x | 21µM* | x | i | 9%
C[C@H]1CN([C@@H](C)CO)S(=O)(=O)c2ccc(C#CC3CC3)cc2O[C@H]1CN(C)C(=O)c1cccnc1 | 0% | 10% | -22% | 0% | i | 2%
COc1cc(C=O)c(Br)cc1OCC(=O)NCCc1ccccc1 | u | -8% | 18µM* | u | i | x
CS(=O)(=O)c1nc(-c2ccccc2)c(-c2ccccc2)[nH]1 | 1% | 9% | -12% | -6% | i | -9%
Cn1cccc1C(=O)N1CCC2(CCN(C(=O)Nc3cccc(F)c3)CC2)CC1 | 23µM* | x | u | x | x | x
Cc1ccc(Cl)cc1N1C(=O)CC(Sc2ncccn2)C1=O (stereo not given) | u | -43% | 21µM* | -3% | i | x
COC(=O)C1=C(C)N(Cc2ccco2)C(=O)/C1=C\c1ccc([N+](=O)[O-])cc1 | 16µM* | -41% | u | u | u | 12%[11.3 µM]
Cc1ccc(-c2nc(Nc3cccc(O)c3)c3ccccc3n2)cc1 | 21µM* | -71% | 23µM* | u | i | -30%
CN1CCN(C(=S)c2cn(CCOc3ccccc3)c3ccccc23)CC1 | -1% | -1% | 8% | -17% | i | x
CCOc1ccccc1C(=O)N/N=C/c1coc2ccc(Cl)cc2c1=O | u | -20% | u | 0% | i | 9%
Cc1cc(C)cc(N=Cc2[nH]c3ccc(Br)c(Cl)c3c2O)c1 | 16µM* | -41% | u | 32% | u | u
Clc1cccc(-c2ccc(C3Nc4cccc5cccc(c45)N3)o2)c1 | x | 8% | x | -26% | i | 8%
Cc1ccc2[nH]c(CNC(=O)c3ccc(F)cc3)cc2c1 | 1% | -12% | 2% | 17% | i | 27%
Cn1c(=O)c2c(nc(C3CC4C5CCC(C5)C4C3)n2C)n(C)c1=O (stereo not given) | u | 6% | 16µM* | 3% | i | 7%
Cc1nc2n(c(=O)c1CCN1CCC(c3noc4cc(F)ccc34)CC1)CCC[C@@H]2O | x | -12% | x | 0% | x | x
CCN1C(C(=O)c2ccccc2)=C(OC(=O)COc2ccc(OC)cc2)c2ccccc2S1(=O)=O | 5.2µM* | -7% | 4.6µM* | -10% | x | x
O=C(CCS(=O)(=O)c1ccccc1)Nc1nc(-c2cccs2)cs1 | u | -61% | 21µM* | u | u | -2%
Cn1nc(C(=O)N2CCN(c3ccccc3F)CC2)c2c1-c1ccccc1S(=O)(=O)C2 | 15µM*! | -7% | u | 0% | u | -5%
Nc1cccc(/C=C/c2ccnc3ccccc23)c1 | u | 4% | u | 16% | x | x
CON(C)C(=O)CC1(CN(Cc2ccccc2)C(=O)OC(C)(C)C)CCCCC1 | 18µM* | 1% | 18µM* | u | u | u
Cc1cc(C(=O)N/N=C/c2cccc(OC(=O)c3cccc(Br)c3)c2)n[nH]1 | -7% | -5% | -2% | -6% | i | 63%
COc1ccc(C(=O)/C=C/c2cc(OC)c(O)c(OC)c2)c(F)c1 | u | -29% | 16µM* | -49% | u | u
Cc1ccc(-n2nc(C)c3c(C(=O)NCCc4ccc(S(N)(=O)=O)cc4)cc(C)nc32)cc1 | u | -7% | u | -26% | i | -18%
COc1cccc(C(=O)Nc2cccc(C(=O)OCc3cc(=O)n4nc(C5CC5)sc4n3)c2)c1 | u | 7% | 3.7µM* | 20% | u | 5%
CC(=O)c1cc2cccc(OC3(C)CCN(Cc4ccc(-c5ccccn5)cc4)C3)c2o1 (stereo not given) | u | -23% | 18µM* | 1% | u | -19%
SMILES | DT40 TDP1 CPT | HepG2 viability | TDP1 cell noCPT | TGFb inhibitor | S2 tox | ATXN2 expr inh
C=C(CCC(=O)c1ccccc1)C(=O)c1ccccc1 | 6.5µM* | 10µM* | 2.1µM* | -33% | u | u
Cc1cc(C=C2C(=O)c3ccccc3C2=O)c(C)n1-c1ccccc1 | u | -17% | u | -1% | i | -38%
Cc1coc2cc3oc(=O)c(CCC(=O)NCc4ccc(Cl)cc4)c(C)c3cc12 | 10µM* | -27% | 26µM* | 3% | i | 0%
COc1ccc(OC)c(CCNC(=O)c2ccc3c(c2)N(Cc2ccc(F)cc2)CCS3)c1 | 21µM* | -9% | u | -25% | i | -6%
Cc1ccc(-c2csc(N3CCC(C(N)=O)(N4CCCCC4)CC3)n2)cc1 | u | 2% | 21µM* | 8% | i | -12%
CO/N=C/CC(=O)c1ccc([N+](=O)[O-])c(CS(=O)(=O)c2ccc(Cl)cc2)c1 | u | -26% | u | -21% | u | x
CCC(C)(C)n1nnnc1C(c1cc2ccc(OC)cc2[nH]c1=O)N1CCc2ccccc2C1 (stereo not given) | u | -42% | u | u | i | 10%
COCCn1c(CN2CCN(C)CC2)nc2c1c(=O)n(C)c(=O)n2C | 4% | -6% | 0% | 4% | i | -2%
COc1cccc(-c2nc(SCC(=O)Nc3ccc4c(c3)OCCO4)c(-c3ccccc3)[nH]2)c1 | 23µM* | -15% | 18µM* | u | u | 0%
CC(C)CN1CC2(CCN(S(=O)(=O)c3ccccc3)CC2)C1 | 1% | x | -3% | x | x | x
CCOC(=O)Cn1nc(C(F)F)c(Br)c1C | 0% | -10% | -11% | -2% | i | -4%
Cc1cccc(C)c1N1CC(c2nc3ccccc3n2CC(=O)OC(C)C)CC1=O (stereo not given) | u | -3% | 16µM* | u | u | -15%
COC(=O)[C@@]1(Cc2ccc(F)cc2)[C@H]2c3cc(C(=O)N4CCCC4)n(Cc4ccc(Cl)c(C(F)(F)F)c4)c3C[C@H]2CN1C(=O)c1ccccc1 | 21µM* | x | 21µM* | x | u | 0%
COc1ccccc1CCc1nc2ccccc2n1C1CCN(C(=O)c2cc(C)nn2C)CC1 | 1%[9.04 µM] | x | 5% | x | i | x
CC(C)(C)Cn1c(=O)[nH]c(=O)c2cc([N+](=O)[O-])cnc21 | 4% | -2% | -4% | -3% | i | -6%

Screens as filed in PubChem.
